Peg3 prom inh – Peg3 promoter activity inhibition | AID 588405 | inhibition, % at 20 µM | 360,000 tested, 1.7% active | HeLa PEG-Prom luciferase reporter, luminescence, overnight;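 active = inhibition of at least 50% at 20 µM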
Shn3 inh set2 – reduces Shn3 3'UTR luciferase signal in osteoblasts; Clone20 osteoblast Shn3 3'UTR firefly luciferase, 24 h; 360,000 tested, 0.52% active; inhibition, % at 12.5 µM;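 active = mean inhibition of at least 75% with every replicate also reaching 75%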;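 note: 0% = median of neutral control wells and 100% = pilot-screen positive control compound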
MITF TRPM1 inh – MITF TRPM1 promoter inhibition in SK-MEL-5 cells. SK-MEL-5 TRPM1 promoter luciferase, 24 h. AID 488899. 330,000 tested, 0.83% active. inhibition, % at 12.5 µM;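 active = mean inhibition across replicates of 60% or more, whatever share of single replicates reaches that level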
TROY signal inh – blocks TROY-dependent signaling in reporter cells; AID 1347056; 360,000 tested, 0.98% active; inhibition, % at 10 µM; Q293 LMP1-TROYcd NF-kB luciferase reporter, 4 h;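 active = compounds whose plate-normalised and pattern-corrected inhibition of the luciferase reporter signal at the single screening dose is 50% or more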
EBV LMP1 NFkB – Epstein-Barr LMP1 NF-kappaB reporter inhibition. inhibition, % at 12.5 µM. LMP1-induced NF-kappaB luciferase reporter cells, luminescence. 350,000 tested, 0.69% active; in the data active = inhibition above about 41%;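 note: 0% = neutral control wells and 100% = reference inhibitor control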
TWEAK-Fn14 inh – blocks TWEAK-Fn14 interaction in a reporter cell assay; TWEAK-stimulated Fn14 reporter cells, luciferase luminescence, 8 h; inhibition, % at 10 µM; 360,000 tested, 2% active; in the data active = inhibition above about 50%
The depositor's hits bear a star; ? = inconclusive; · = no result given; ! = not active in a repeat. A selection: hits, their analogues and other compounds. The true share with any hit is near 4.1%.

SMILES	Peg3 prom inh	Shn3 inh set2	MITF TRPM1 inh	TROY signal inh	EBV LMP1 NFkB	TWEAK-Fn14 inh
COc1ccc(NS(=O)(=O)c2cccc(NC(=O)CCC(=O)c3ccc(Cl)cc3)c2)cc1	13	76	31	34	15	75*
Cc1ccc(CNC(=S)NC2CCC(C(C)(C)C)CC2)cc1 (stereo unspecified)	13	8	-1	51*	10	-15
COc1ccccc1-c1c(C)nn2c(-c3ccccc3)cc(C)nc12	20	13	9	29	2	26
NC(=O)c1ccccc1N/C=C/C(=O)c1cccs1	-179	-24	-30	-51	53*	9
C=C(CC[C@@H](O)C(C)(C)O)[C@H]1CC[C@]2(C)[C@@H]1CCC1[C@@]3(C)CCC(=O)C(C)(C)C3CC[C@]12C (stereo partly specified)	5	19	3	3	-1	-1
O=C(COC(=O)c1ccccc1F)c1ccc(-n2nncc2-c2ccco2)cc1	-21	-14	-9	25	2	10
CC(=O)N(Cc1ccc(F)cc1)C1=C(NCc2ccccc2)C(=O)c2ccccc2C1=O	110*	83	98*	38	53*	51*
Cn1c(=O)c2c(nc(N/N=C/c3cccnc3)n2Cc2ccccc2)n(C)c1=O	18	32	-10	12	1	24
O=C(Nc1ccc(-c2nc3ccccc3o2)cc1)c1cc(-n2cnnc2)ccc1Cl	-102	36	14	36	-28	76*
CC1(C)C2CC[C@]3(C)C(CC=C4[C@@H]5C[C@@](C)(CO)[C@@H](O)C[C@]5(C(=O)O)CC[C@]43C)[C@@]2(C)CC[C@@H]1O (stereo partly specified)	13	3	·	5	·	0
Cc1ccc(N(C)S(=O)(=O)c2cccc(C(=O)OCC(=O)c3c(N)n(C)c(=O)n(C)c3=O)c2)cc1	32	35	16	52*	11	38
O=C(CCSCc1ccccc1F)NCc1ccc(F)cc1	7	-2	4	-19	-5	-15
O=C(NN=Cc1cccc2ccccc12)C(=O)NN=Cc1cccc2ccccc12	51*	19	0	-3	-26	-18
CC(C)c1ccc(NC(=S)Nc2ccc3cn[nH]c3c2)cc1	-136	-34	-8	53*	-16	-2
Cn1c(-c2ccc(F)cc2)cnc1SCC(=O)N1CCCCC1	-104	-100	-15	17	9	60*
N=c1c2c(ncn1CCCO)Oc1ccc3ccccc3c1C2c1ccccc1 (stereo unspecified)	13	25	·	-10	·	-14
O=C1NC(=O)C(=Cc2ccc(Cl)cc2Cl)S1	-148	-59	-24	54*	-4	30
Cc1cccc(OCC(=O)Nc2nc3ccc([N+](=O)[O-])cc3s2)c1C	6	15	12	24	2	-27
NCCCn1c(C(=O)c2cc(Cl)c(N)c(Cl)c2)c2ccc(C(F)(F)F)cc2[n+]1[O-]	12	-22	18	3	-6	-9
CCSc1ccccc1C(=O)N1CCCC1	12	-5	-6	12	-2	1
CCCc1cc(NCCCN2CCOCC2)n2c(nc3ccccc32)c1C#N	32	-47	-2	·	-14	82*
CC(=O)Oc1ccc(C(=O)Nc2ccccc2C(=O)Nc2ccc(C(=O)O)cc2)cc1	8	-17	2	5	7	0
COC(=O)C1=C(C)N(Cc2ccccc2)C(=NCc2ccc(OC)cc2)N[C@H]1c1cccc(F)c1	102*	?	?	-4	19	-4
O=C(NCc1ccccc1CN1CCCC1)C1CCN(C(=O)c2ccc(F)cc2)CC1	-7	-3	·	-24	4	16
Cc1ccccc1N(C(=O)c1snc(C(N)=O)c1N)C(C(=O)NC1CCCCC1)c1ccc(O)cc1 (stereo unspecified)	44	31	-5	-7	41*	39
Nc1c(-c2nn[nH]n2)cnn1-c1cc(Cl)cc(Cl)c1	2	2	-2	-14	-10	-4
CSc1ccccc1OCc1cc(C(=O)N2CCCC(C)C2)no1 (stereo unspecified)	-337	2	-159	-63	-30	-10
